{
  "source": "PubChem BioAssay AID2313",
  "about": "(Broad Institute, 2010)",
  "note": "The campaign covered roughly 22,000 compounds. About 460 (2.1%) were called active. Another 2% or so got no clear call; they are omitted. Only a selection was taken, and actives are over-represented in it overall. Unmarked numbers belong to inactive results.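 The calls were made as follows: active = mean inhibition across valid replicates above about 65% (limit read from the data); inconclusive = mean under the limit, yet half or more replicates past it; inactive = the rest.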",
  "data": [
    {"experiment": "Hedgehog pathway signaling inhibitors, primary screen, luminescence, Shh-LIGHT2 cells, Gli-luciferase (AID 2313);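 also: pathway switched on by Shh-conditioned medium diluted 1 in 25 in low serum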", "conditions": "Shh-LIGHT2 Gli-luciferase reporter, 30 h; hits give high values", "values": [
      {"compound": "CC(C)NC(=O)Nc1ccc2c(c1)CC(=O)N([C@H](C)CO)C[C@H](C)[C@H](CN(C)Cc1ccc3c(c1)OCO3)O2", "inhibition": "-12.2%"},
      {"compound": "C=C1C(=O)O[C@H]2C3=C(C)C[C@H](OC(C)=O)C[C@]3(C)CC[C@@H]12", "inhibition": "-2.37%"},
      {"compound": "CC1(C)CC[C@]2(C(=O)O)CC[C@]3(C)C(=CCC4[C@@]5(C)CC[C@H](OC6O[C@H](CO)[C@@H](O)[C@H](O[C@@H]7O[C@H](CO)[C@@H](O)[C@H](O)[C@H]7O)[C@H]6O)C(C)(C)C5CC[C@]43C)[C@@H]2C1", "note": "(stereo partly drawn)", "inhibition": "107% (active)"},
      {"compound": "Cc1noc(C)c1NC(=O)Nc1ccc2c(c1)CC(=O)N([C@H](C)CO)C[C@@H](C)[C@@H](CN(C)S(=O)(=O)c1ccc(Cl)cc1)O2", "inhibition": "-13.6%"},
      {"compound": "O=S(=O)(NCCc1ccccc1)c1ccccc1", "inhibition": "-19.7%"},
      {"compound": "C[C@@H]1CN([C@H](C)CO)C(=O)c2cccc(NC(=O)Nc3ccc4c(c3)OCO4)c2O[C@H]1CN(C)C(=O)Nc1ccc(F)cc1", "inhibition": "-8.45%"},
      {"compound": "COc1ccc(NC(=O)Nc2cccc3c2O[C@H](CN(C)Cc2ccc(Cl)c(Cl)c2)[C@H](C)CN([C@@H](C)CO)C3=O)cc1", "inhibition": "51.9%"},
      {"compound": "C[C@H]1CN([C@@H](C)CO)C(=O)Cc2cc(NS(C)(=O)=O)ccc2O[C@@H]1CN(C)CC1CC1", "inhibition": "70.7% (active)"},
      {"compound": "C[C@H]1CN([C@@H](C)CO)C(=O)c2cccc(NS(=O)(=O)c3ccc(F)cc3)c2O[C@@H]1CN(C)CC1CC1", "inhibition": "-16.6%"},
      {"compound": "COc1ccc(NC(=O)Nc2ccc3c(c2)CC(=O)N([C@H](C)CO)C[C@H](C)[C@H](CN(C)Cc2ccncc2)O3)cc1", "inhibition": "32.2%"},
      {"compound": "CCN(c1ccccc1)S(=O)(=O)c1ccc(C)cc1", "inhibition": "-25.3%"},
      {"compound": "C[C@@H]1CN([C@@H](C)CO)C(=O)c2cccc(NC(=O)NC3CCCCC3)c2O[C@@H]1CN(C)CC1CCCCC1", "inhibition": "-35.3%"},
      {"compound": "O=C(Cn1c(=O)n(-c2ccccc2)c(=O)c2cc(-c3ccccc3)sc21)c1cccs1", "inhibition": "-31.1%"},
      {"compound": "C[C@H]1CN([C@@H](C)CO)C(=O)Cc2cc(NS(=O)(=O)c3ccc(F)cc3)ccc2O[C@H]1CN(C)Cc1ccc(C(F)(F)F)cc1", "inhibition": "30.1%"},
      {"compound": "O=C(Oc1ccc(Cl)cc1)c1csc(C2COc3ccccc3O2)n1", "note": "(stereo not drawn)", "inhibition": "-8.84%"},
      {"compound": "C[C@H]1CN([C@@H](C)CO)C(=O)Cc2cc(N(C)C)ccc2O[C@@H]1CN(C)Cc1ccc(-c2ccccc2)cc1", "inhibition": "33.2%"},
      {"compound": "C/C=C(/C)C(=O)O[C@H]1CC(C)(C)C[C@H]2C3=CCC4[C@@]5(C)CC[C@H](O[C@@H]6O[C@H](C(=O)O)[C@@H](O[C@@H]7O[C@H](CO)[C@H](O)[C@H](O)[C@H]7O[C@@H]7O[C@H](CO)[C@@H](O)[C@H](O)[C@H]7O)[C@H](O)[C@H]6O[C@@H]6O[C@@H](C)[C@H](O)[C@@H](O)[C@H]6O)C(C)(C)C5CC[C@@]4(C)[C@]3(C)[C@@H](OC(C)=O)[C@@H](O)[C@@]12COC(C)=O", "note": "(stereo partly drawn)", "inhibition": "97.7% (active)"},
      {"compound": "C[C@@H]1CN([C@H](C)CO)C(=O)Cc2cc(N(C)C)ccc2O[C@H]1CN(C)S(C)(=O)=O", "inhibition": "-5.86%"},
      {"compound": "CC1(C)C2CC[C@]3(C)C(C(=O)C=C4[C@@H]5C[C@@](C)(C(=O)O)CC[C@]5(C)CC[C@]43C)[C@@]2(C)CC[C@@H]1O", "note": "(stereo partly drawn)", "inhibition": "66.5% (active)"},
      {"compound": "C[C@@H]1CN([C@@H](C)CO)C(=O)c2cccc(NC(=O)Nc3ccc(F)cc3)c2O[C@H]1CN(C)Cc1ccc(-c2ccccc2)cc1", "inhibition": "2.55%"},
      {"compound": "CC1OC(OC2C(OC3C(O[C@H]4CC[C@@]5(C)C(CC[C@]6(C)C5CC=C5[C@@H]7CC(C)(C)C[C@@H](O)[C@]7(C)CC[C@]56C)C4(C)C)OC(C(=O)O)C(O)C3O)OC(CO)C(O)C2O)C(O)C(O)C1O", "note": "(stereo partly drawn)", "inhibition": "7.2%"},
      {"compound": "C=C1C(=O)OC2/C=C(\\C)CC3C=C(CC/C=C(\\C)CCC12)C(=O)O3", "note": "(stereo not drawn)", "inhibition": "39.9%"},
      {"compound": "NC(=S)c1cnn2c(C(F)(F)F)cc(C(F)(F)F)nc12", "inhibition": "-19.5%"},
      {"compound": "CNC[C@@H]1Oc2c(NC(=O)Nc3ccc(F)cc3)cccc2C(=O)N([C@@H](C)CO)C[C@@H]1C", "inhibition": "15.5%"},
      {"compound": "O=C(O)CCC(=O)N(Cc1ccccc1)Cc1cn(-c2ccccc2)nc1-c1cccnc1", "inhibition": "-8.01%"},
      {"compound": "COc1ccc(CN(C)C[C@H]2Oc3c(NS(=O)(=O)c4ccccc4)cccc3C(=O)N([C@H](C)CO)C[C@@H]2C)cc1", "inhibition": "-36.7%"},
      {"compound": "Cc1noc(C)c1NC(=O)Nc1ccc2c(c1)C(=O)N([C@@H](C)CO)C[C@H](C)[C@H](CN(C)S(=O)(=O)c1ccc(Cl)cc1)O2", "inhibition": "-26.2%"},
      {"compound": "C[C@@H]1CN([C@H](C)CO)C(=O)Cc2cc(NC(=O)Nc3ccc(C(F)(F)F)cc3)ccc2O[C@H]1CN(C)Cc1ccc(-c2ccccc2)cc1", "inhibition": "-14%"},
      {"compound": "CC1(C)CC[C@@]2(C(=O)O)C(C1)C1=CCC3[C@@]4(C)CC[C@H](O)C(C)(C)C4CC[C@@]3(C)[C@]1(C)C[C@H]2O", "note": "(stereo partly drawn)", "inhibition": "-24.6%"},
      {"compound": "C[C@@H]1CN([C@@H](C)CO)C(=O)c2cccc(NC(=O)c3nc4ccccc4s3)c2O[C@@H]1CN(C)Cc1ccc(Cl)c(Cl)c1", "inhibition": "-17.7%"},
      {"compound": "O=C(O)c1c(Br)c(Br)c(Br)c(Br)c1-c1c2ccc(=O)cc-2oc2cc(O)ccc12", "inhibition": "-5.58%"},
      {"compound": "Cc1onc(-c2c(Cl)cccc2Cl)c1C(=O)N=S(C)(C)=O", "inhibition": "-19%"},
      {"compound": "CC(=O)Nc1nc2ccccc2s1", "inhibition": "-52.3%"},
      {"compound": "CCC/C=C/C(=O)OC1C(O)C23C(O)OC4(CCC5C6(C)CCC(OC7OC(C(=O)O)C(O)C(OC8OC(CO)C(O)C(O)C8OC8OC(C)C(O)C(O)C8OC8OCC(O)C(O)C8O)C7OC7OC(CO)C(O)C(O)C7O)C(C)(C)C6CCC5(C)C4(C)CC2OC(C)=O)C3CC1(C)C", "note": "(stereo not drawn)", "inhibition": "104% (active)"},
      {"compound": "Oc1c(Cl)cc(Cl)c(Cl)c1Cc1c(O)c(Cl)cc(Cl)c1Cl", "inhibition": "102% (active)"},
      {"compound": "CC(C)NC(=O)N(C)C[C@H]1Oc2c(NC(=O)c3ccncc3)cccc2C(=O)N([C@@H](C)CO)C[C@H]1C", "inhibition": "10.7%"},
      {"compound": "Cc1ccc(Nc2nc(C)cc(C)c2C(N)=O)cc1", "inhibition": "-37.3%"},
      {"compound": "COc1ccc(CNC(=O)c2c(C)oc3c2cc(OC(C)=O)c2ccccc23)cc1", "inhibition": "-2.05%"},
      {"compound": "CC(C)NC(=O)N(C)C[C@@H]1Oc2ccc(N(C)C)cc2C(=O)N([C@@H](C)CO)C[C@H]1C", "inhibition": "-15.2%"},
      {"compound": "C[C@@H]1CCCCO[C@H](CN(C)C(=O)NC2CCCCC2)[C@@H](C)CN([C@H](C)CO)C(=O)c2cc(NC(=O)CCC(F)(F)F)ccc2O1", "inhibition": "20.6%"},
      {"compound": "Cc1ccc(S(=O)(=O)N(C)C[C@@H]2Oc3c(NC(=O)C4CC4)cccc3C(=O)N([C@H](C)CO)C[C@H]2C)cc1", "inhibition": "-12.6%"},
      {"compound": "C[C@@H]1CN([C@H](C)CO)C(=O)Cc2cc(NS(=O)(=O)c3ccc(Cl)cc3)ccc2O[C@H]1CN(C)S(=O)(=O)c1cccs1", "inhibition": "-21.8%"},
      {"compound": "O=C(O)c1ccc(NS(=O)(=O)c2ccc3c4c(cccc24)C(=O)N3)cc1", "inhibition": "-9.19%"},
      {"compound": "O=C(NCCN1CCCCC1)Nc1cccc2ccccc12", "inhibition": "48.1%"},
      {"compound": "CCN1C(=O)c2cccc3c(NC(=S)NC(=O)c4ccccc4)ccc1c23", "inhibition": "86.3% (active)"},
      {"compound": "COc1ccc(NC(=O)N(C)C[C@@H]2OCCCC[C@@H](C)Oc3ccc(NS(=O)(=O)c4c(C)noc4C)cc3C(=O)N([C@H](C)CO)C[C@@H]2C)cc1", "inhibition": "-43%"},
      {"compound": "C[C@@H]1CN([C@H](C)CO)C(=O)c2cc(NC(=O)c3ccncc3)ccc2O[C@H]1CN(C)Cc1ccc(Oc2ccccc2)cc1", "inhibition": "73.2% (active)"},
      {"compound": "CC1(C)CC[C@]2(C(=O)O[C@@H]3O[C@H](CO)[C@@H](O)[C@H](O)[C@H]3O)CC[C@]3(C)C(=CCC4[C@@]5(C)CC[C@H](O[C@@H]6O[C@H](C(=O)O)[C@@H](O[C@@H]7OC[C@H](O)[C@H](O)[C@H]7O)[C@H](O)[C@H]6O)C(C)(C)C5CC[C@]43C)C2C1", "note": "(stereo partly drawn)", "inhibition": "35.4%"},
      {"compound": "C=C1C2=CC(=O)O[C@@H](c3ccoc3)[C@]2(C)CCC1[C@@]1(C)C=CC(=O)C(C)(C)[C@@H]1CC(=O)OC", "note": "(stereo partly drawn)", "inhibition": "-0.584%"},
      {"compound": "C[C@H]1CN([C@@H](C)CO)C(=O)Cc2cc(NC(=O)C3CC3)ccc2O[C@H]1CN(C)C(=O)Nc1ccc(C(F)(F)F)cc1", "inhibition": "-16.6%"},
      {"compound": "C/C=C(/C)C(=O)O[C@H]1CC(C)(C)C[C@H]2C3=CCC4[C@@]5(C)CC[C@H](O[C@@H]6O[C@H](C(=O)O)[C@@H](O[C@@H]7O[C@H](CO)[C@H](O)[C@H](O)[C@H]7O[C@@H]7O[C@H](CO)[C@@H](O)[C@H](O)[C@H]7O)[C@H](O)[C@H]6O[C@@H]6O[C@@H](C)[C@H](O)[C@@H](O)[C@H]6O)C(C)(C)C5CC[C@@]4(C)[C@]3(C)[C@@H](O)[C@@H](O)[C@@]12CO", "note": "(stereo partly drawn)", "inhibition": "99.7% (active)"},
      {"compound": "CNC[C@H]1Oc2ccc(NS(=O)(=O)c3ccc(F)cc3)cc2CC(=O)N([C@H](C)CO)C[C@H]1C", "inhibition": "-2.19%"},
      {"compound": "C=CC1(C)C=C2CCC3C(C)(C)C(O[C@@H]4O[C@@H](CO)[C@H](O)[C@H]4O)CCC3(C)C2CC1O[C@@H]1O[C@H](C)[C@@H](OC)[C@H](O)[C@H]1O", "note": "(stereo partly drawn)", "inhibition": "-27.2%"}
    ]}
  ]
}
